FUS yeast rescue: rescues growth of FUS-expressing yeast. Potency, µM (highest dose often 76.6 µM), actives largely listed as activators. S. cerevisiae FUS-expressing, growth rescue, OD600, 24 h. AID 1347120. 0.24% of 390,000 active; further: nearly all actives have a fitted effect of over 55% in size
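Toxicity suppression screen in FUS-yeast. Cells induced with 2% galactose, starting OD 0.005, treated 24hr at 30C with compounds at multiple final concentrations; growth by OD600.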
BCR signal inh: chronic active BCR signaling inhibition; ABC-DLBCL IkBa-CBG/CBR reporter, luminescence ratio, 4 h; 0.05% of 340,000 active; Potency, µM (doses to about 46.1 µM), most hits filed as inhibitors; active means well fitted inhibition curve with a large enough effect in the signal ratio, with a control signal flat, not every such curve was filed as active; inconclusive means small, poorly fitted or top-dose-only effect, or effect the other way, or a change in a side signal; the % refers to the signal ratio
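Concentration-response series (up to 46 uM) were applied to TMD8 dual-reporter cells for 4 h at 37C with doxycycline. Green/red ratio, after filter-overlap correction, defined %Activity; red signal alone was normalised to basal cells and zero luminescence.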
aSyn yeast inh: inhibitors of alpha-synuclein toxicity in yeast. Yeast expressing alpha-synuclein, growth rescue, BacTiter-Glo, 24 h. Potency, µM (titrated, usually from 46.1 µM), usual class: activators. 0.14% of 370,000 active. AID 652106; further: nearly all actives have a fitted effect of over 65% in size
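Readout is rescue of growth in alpha-synuclein-expressing yeast, so inhibitors of toxicity appear as activators. Growth after 24 hr at 30 deg C in galactose medium is quantified by luminescence.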
TDP43 rescue: inhibitors of TDP-43 toxicity in yeast | TDP-43 expressing yeast growth rescue, BacTiter-Glo, 24 h | Potency, µM (doses to about 46.1 µM), hits mostly activators | 1.8% of 410,000 active | AID 652104; further: nearly all actives have a fitted effect of over 50% in size
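Growth rescue of TDP-43-toxic yeast measured as ATP luminescence (BacTiter-Glo). Cells grown to mid-log in raffinose, induced in galactose at OD600=0.02, exposed to compound 24 hr at 30 deg C.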
uPA generation: blocks generation of uPA at the cell surface; cell surface uPA generation assay, qHTS; Potency, µM (highest dose often 38.3 µM), actives largely listed as inhibitors; 0.31% of 330,000 active; active means well fitted inhibition curve with a large enough effect; inconclusive means small, poorly fitted or top-dose-only effect; inactive means no such curve, though single readings can be large or run the other way; tested in mouse RAW 264.7 cells; further: nearly all actives have a fitted effect of over 55% in size
Abeta yeast res: A-beta toxicity reversal in yeast | yeast expressing A-beta42, growth rescue, OD600, 48 h; response scale: 0% DMSO, 100% iron-clioquinol control | 0.063% of 410,000 active | AID 1347071 | Potency, µM (highest dose often 46.1 µM), most hits filed as activators; further: nearly all actives have a fitted effect of over 55% in size
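Yeast growth medium received pinned compounds, then yeast cells expressing toxic A-beta were added; plates incubated at 30 C for 48 hr. Growth read as absorbance at 600 nm, normalized to DMSO and equimolar FeCl3 plus clioquinol controls.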
A number is an active result; [ ] = remark or other dose. Hits are enriched below; roughly 2.3% of the tested compounds scored in any of these assays. Unless noted, the call rests on the fitted dose curve; in most records, active means well fitted curve in the direction sought with a large enough effect; inconclusive means small, poorly fitted or top-dose-only effect, or another doubt; inactive means no such curve, though single readings can be large; an effect the other way counts as inactive or inconclusive.

`COc1ccccc1Cc1c(-c2cccc(Cl)c2)nc2c(C)cc(Br)cn12` gave FUS yeast rescue inactive, aSyn yeast inh inactive, TDP43 rescue inactive and Abeta yeast res inactive.
Screening CCOc1ccc(C(=O)NCCc2sc(-c3ccc(C)cc3)nc2C)cc1 returned FUS yeast rescue inactive, TDP43 rescue inconclusive and Abeta yeast res inactive.
Screening CCCSc1nnc(NC(=O)c2sc3nc(-c4cccs4)ccc3c2N)s1 returned FUS yeast rescue 13µM, BCR signal inh inactive, aSyn yeast inh inactive, TDP43 rescue inactive, uPA generation inactive and Abeta yeast res inactive.
Screening CC(C)N(Cc1ccccc1)C(=O)c1cc2ccc3cccnc3c2[nH]1 returned FUS yeast rescue inactive, TDP43 rescue 22µM and Abeta yeast res inactive.
O=C(Cn1nnc(-c2ccc(N3CCOCC3)cc2)n1)N1CCOCC1 was read as FUS yeast rescue inactive, BCR signal inh inactive, aSyn yeast inh inactive, TDP43 rescue inactive, uPA generation 4.47µM and Abeta yeast res inactive.
Screening Cc1ccc(NC2=C(Cl)C(=O)OC2OC(=O)c2ccccc2)c(C)c1 (stereo unspecified) returned FUS yeast rescue inactive, BCR signal inh inconclusive, aSyn yeast inh inactive, TDP43 rescue inactive[9.22 µM], uPA generation inactive and Abeta yeast res inactive.
For CCCCNC(=O)c1onc(CSc2ccccn2)c1C(=O)NCCCC the results were FUS yeast rescue inactive, aSyn yeast inh inactive, TDP43 rescue 14µM, uPA generation inactive and Abeta yeast res inactive.
Screening Cc1nn(Cc2nnc(SCC(=O)Nc3cccc(C(F)(F)F)c3)n2C)c(C)c1[N+](=O)[O-] returned FUS yeast rescue inactive, BCR signal inh inactive, aSyn yeast inh inactive, TDP43 rescue inactive, uPA generation inactive and Abeta yeast res inactive.
`Cc1ccc(NC(=O)CCN2C(=O)c3ccccc3Sc3ncccc32)cc1` gave FUS yeast rescue inactive, BCR signal inh inactive, aSyn yeast inh inactive, TDP43 rescue inactive, uPA generation inactive and Abeta yeast res inactive.
COc1ccc(-c2nc3c(C)cc(Br)cn3c2Cc2cccc(Cl)c2)cc1OC was read as FUS yeast rescue inconclusive, aSyn yeast inh inactive, TDP43 rescue 32µM and Abeta yeast res inactive.
Screening O=S1(=O)Nc2c(cc(Cl)c3ccc(Cl)nc23)-c2ccccc21 returned aSyn yeast inh inactive.
For CN(C)c1ccc(C=Nc2ccccc2C(N)=O)cc1 the results were FUS yeast rescue inactive, BCR signal inh inactive, aSyn yeast inh inactive, TDP43 rescue 11.2µM, uPA generation inactive and Abeta yeast res inactive.
Screening COc1cccc(/C=C/C(=O)Nc2cccc(C(C)=O)c2)c1OC returned FUS yeast rescue inactive, BCR signal inh inconclusive, aSyn yeast inh inactive, TDP43 rescue inactive, uPA generation inconclusive and Abeta yeast res inactive.
`CC(C)(C)c1ccc(OCCC(=O)Nc2ccc(N3CCOCC3)cc2N2CCOCC2)cc1` gave FUS yeast rescue 40µM, BCR signal inh inconclusive, aSyn yeast inh inactive, TDP43 rescue inactive, uPA generation inactive and Abeta yeast res inactive.
Screening CCOc1ccccc1C(=O)N(Cc1cccs1)c1ccc(Cl)cc1 returned FUS yeast rescue inactive, TDP43 rescue 22µM and Abeta yeast res inactive.
CC(=O)N1CCc2nc3sc(C(=O)c4ccc(F)cc4)c(N)c3c(C(F)(F)F)c2C1 was read as FUS yeast rescue inactive, TDP43 rescue 28.2µM and Abeta yeast res inactive.
Screening C=CS(=O)(=O)N(Cc1ccc(Cl)c(Cl)c1)C[C@@H](O)CO returned FUS yeast rescue inactive, BCR signal inh inconclusive, aSyn yeast inh inactive, TDP43 rescue inactive, uPA generation 3.55µM and Abeta yeast res inactive.
O=C(c1ccc2ccccc2n1)N1CCN(S(=O)(=O)c2ccc(Cl)cc2)CC1 was read as FUS yeast rescue inactive, BCR signal inh inactive, aSyn yeast inh inactive, TDP43 rescue 25.1µM, uPA generation inactive and Abeta yeast res inactive.
For COc1ccc(-c2nc(C)c(CCNC(=O)c3cccs3)s2)cc1 the results were FUS yeast rescue inactive, aSyn yeast inh inactive, TDP43 rescue 14µM and Abeta yeast res inactive.
`O=C(CS(=O)c1ccccc1[N+](=O)[O-])Oc1ccc(Br)cc1` (stereo unspecified) gave FUS yeast rescue inactive, BCR signal inh inactive, aSyn yeast inh inactive, TDP43 rescue inactive, uPA generation inactive and Abeta yeast res inactive.
`O=C(COC(=O)c1cccs1)Nc1ccccc1[N+](=O)[O-]` gave FUS yeast rescue inactive, BCR signal inh inactive, aSyn yeast inh inactive, TDP43 rescue inactive, uPA generation inactive and Abeta yeast res inconclusive.
O=C(NCC(c1ccco1)N1CCc2ccccc21)C(=O)Nc1ccc(F)cc1F (stereo unspecified) was read as FUS yeast rescue inactive, BCR signal inh 9.2µM, aSyn yeast inh inactive, TDP43 rescue inconclusive, uPA generation 3.2µM and Abeta yeast res inactive.
COc1ccc(-n2nc([N+](=O)[O-])c(=NCCc3ccc(C)cc3)n2O)cc1 was read as FUS yeast rescue inactive, BCR signal inh inactive, aSyn yeast inh inactive, TDP43 rescue inconclusive, uPA generation inactive and Abeta yeast res inactive.
Screening O=C(Nc1ccccc1)N1CCSc2ccccc21 returned FUS yeast rescue inactive, BCR signal inh inactive, aSyn yeast inh inactive, TDP43 rescue inconclusive, uPA generation inactive and Abeta yeast res inactive.
COc1ccc(CNc2nc3nc(C)cc(C)n3n2)cc1OC was read as FUS yeast rescue inactive, BCR signal inh inactive, aSyn yeast inh inactive, TDP43 rescue inactive, uPA generation inactive and Abeta yeast res inactive.
`COC(=O)C1=C(O)CSC1=Nc1ccccc1` gave FUS yeast rescue inactive, BCR signal inh inactive, aSyn yeast inh inactive, TDP43 rescue inactive, uPA generation inactive and Abeta yeast res inactive.
For Cc1cc(OCC[N+]2(C)CCCCC2)nc2ccccc12 the results were FUS yeast rescue inactive, BCR signal inh inconclusive, aSyn yeast inh inactive, TDP43 rescue inactive, uPA generation inactive and Abeta yeast res inactive.
`COc1cccc(CC2CC(=O)N(CCc3ccc4c(c3)OCO4)C2=O)c1` (stereo unspecified) gave FUS yeast rescue inactive, BCR signal inh inconclusive, aSyn yeast inh inactive, TDP43 rescue 20µM, uPA generation inactive and Abeta yeast res inactive.
`N#C/C(=C/c1ccc(N2CCCCC2)cc1)c1cccc(F)c1` gave FUS yeast rescue inactive, BCR signal inh inconclusive, aSyn yeast inh inactive, TDP43 rescue inactive, uPA generation inactive and Abeta yeast res inactive.
